About 27,000 (9.3%) of roughly 290,000 compounds were called active. The list comes from a sample in which actives are over-represented; it also holds similar structures and randomly drawn compounds. Unmarked numbers belong to inactive results. Cut-off read from the data, not from the text of the source: active = inhibition mostly above about 28% (no sharp cut-off); inactive = mostly below about 43%.
Experiment: A qHTS for Small Molecule Inhibitors of Shiga Toxin; note: 0% is about no effect
Conditions: Vero cells, Shiga toxin protein synthesis inhibition reporter; at 38.7 µM, stronger effect = higher value
With `O=C(Nc1ccccc1)c1ccc2c(c1)OCCCO2` the inhibition was 58.6% (active).
Work on `Cc1c(C(=O)N2CCOCC2)[nH]c2ccc(OCc3ccccc3)cc12` yielded an inhibition of 5.47%.
With `CC1=C(C(=O)OC(C)(C)C)C(c2ccc(Br)cc2)NC(=O)N1CCCC(=O)O` (stereo not drawn) the inhibition was 9.92%.
For `COc1cccc(C(=O)OCc2cc(=O)oc3c(C)c(C)ccc23)c1OC`, the inhibition was 4.14%.
In the case of `Cc1cccc(N(C(=O)Cc2cccs2)C(C(=O)NCc2ccco2)c2ccncc2)c1` (stereo not drawn), the inhibition is reported as 2.84%.
For `CNC(=O)c1sc(Nc2ccc(OCc3ccccc3)cc2)nc1C`, the inhibition was 43.2%.
`CC(C)N(C(=O)Cn1cc(S(=O)(=O)CC(=O)N2CCOCC2)c2ccccc21)C(C)C` gave an inhibition of -3.05%.
For `CC(C)c1ccc(NC(=S)NNc2ccc(Cl)c(C(=O)O)c2)cc1`, the inhibition was 52%.
In the case of `CCc1ccc(NC(=O)Nc2ccncc2)cc1`, the inhibition is reported as 58.2% (active).
In the case of `COc1ccc(NC(=O)N2CCCC(c3nc(-c4ccc(F)cc4)no3)C2)cc1` (stereo not drawn), the inhibition is reported as 96% (active).
In the case of `COCCn1c(N)c(NCc2ccccc2)c(=O)[nH]c1=O`, the inhibition is reported as -3.86%.
`CCCCC1(C(=O)OCC)NC(c2ccc(O)cc2)C2C(=O)N(c3ccccc3)C(=O)C21` (stereo not drawn) showed an inhibition of -10.2%.
Molecule `O=c1c2c(nc3n1CCCCC3)sc1c(O)cccc12` has an inhibition of 20.9%.
In the case of `O=C(NCCN1CCOC1=O)C1CCC(=O)N(CCc2ccc(Cl)cc2)C1` (stereo not drawn), the inhibition is reported as -3.56%.
In the case of `CS(=O)(=O)Nc1cccc(-c2cn3ccccc3n2)c1`, the inhibition is reported as 87%.
`O=C1CS(=O)CN1c1ccc(Oc2ccccc2)cc1` (stereo not drawn) showed an inhibition of -11.4%.
In the case of `COc1ccc(/C=N/Nc2nc3ccccc3c(=O)[nH]2)cc1`, the inhibition is reported as 60.8% (active).
In the case of `CN1CCN(CC(=O)Nc2sc3c(c2C#N)CCC(C(C)(C)C)C3)CC1` (stereo not drawn), the inhibition is reported as -10.4%.
For `Cc1ccc(C(=O)NNC(=O)c2cccs2)cc1`, the inhibition was 86.5% (active).
In the case of `COc1cccc(N(C(=O)CNC(=O)c2ccco2)C(C(=O)NC2CCCCC2)c2cccnc2)c1` (stereo not drawn), the inhibition is reported as -9.43%.
With `CCCOc1ccc(C(=O)NCCc2ccccc2)cc1` the inhibition was 39.8%.
Work on `CCc1ccc(N2CC(C(=O)Nc3ccc(S(=O)(=O)Nc4nccs4)cc3)CC2=O)cc1` (stereo not drawn) yielded an inhibition of 16.7%.
`O=C(N/N=C/c1ccccc1O)C1CCCC1` showed an inhibition of 21.6%.
In the case of `CN1CCN(NC(=O)c2ccc(S(=O)(=O)N3CCCCCC3)cc2)CC1`, the inhibition is reported as -4.86%.
`COC(=O)c1c(NC(=O)COc2ccc(Cl)cc2Cl)sc2c1CC(C)(C)NC2(C)C` showed an inhibition of -5.3%.
With `COc1ccc(/C=C/c2noc(-c3ccccc3OC(C)=O)n2)cc1` the inhibition was 50.5% (active).
For `CCOCCCN(C)C1CCN(C(=O)c2oc3ccccc3c2NC(=O)Cc2cccc([N+](=O)[O-])c2)CC1`, the inhibition was 18.7%.
For `COc1cc2c(cc1OC)C(C)N(S(=O)(=O)c1cnc(Cl)c(Cl)c1)CC2` (stereo not drawn), the inhibition was -3.13%.
In the case of `CCN(CC)CCCNC(=O)Cn1cnc2sc(C)c(S(=O)(=O)N3CCN(c4ncccn4)CC3)c2c1=O`, the inhibition is reported as -11.2%.
With `O=C(Nc1cccc(CCc2ccccn2)c1)c1ccc(Cl)cc1` the inhibition was 22.8%.
Work on `CC(=O)OCCN(CCCn1c(-c2ccncc2)nc2ccccc21)c1nc(-c2ccc(C)cc2)cs1` yielded an inhibition of -1.86%.
`CC(=O)Oc1cccc(C(=O)Nc2ccccc2NC(=O)c2cccc(OC(C)=O)c2)c1` gave an inhibition of -7.51%.
Work on `CCC(C)(C)NC(=O)CN(C(=O)CCC(=O)Nc1nccs1)c1ccc2c(c1)OCO2` yielded an inhibition of -6.38%.
With `Cc1ccc(CNC(=O)C(=O)c2cn(CC(=O)N3CCCC3)c3ccccc23)cc1` the inhibition was 35.1% (active).
In the case of `CN(C)C(=O)CCC(=O)N1CCCCC1C(=O)Nc1ccc(Oc2ccccc2F)cc1` (stereo not drawn), the inhibition is reported as -6.54%.
In the case of `COc1cc2ccccc2cc1C(=O)Nc1nc(C)c(C(C)=O)s1`, the inhibition is reported as 69.5% (active).
In the case of `O=C(NCCCN1CCOCC1)c1ccc2c(c1)N(Cc1cccc(F)c1)C(=O)c1ccccc1S2`, the inhibition is reported as -12.3%.
Molecule `O=c1onc(-c2c(F)cccc2F)n1-c1ccccc1Cl` has an inhibition of -3.28%.
`CCOC(=O)c1sc(=NC(=O)c2ccc(Br)cc2)n(C)c1C` showed an inhibition of -5.35%.
Molecule `O=C(NCc1cccnc1)C12CC3CC(CC(C3)C1)C2` has an inhibition of 11.5%.
In the case of `CCOc1cc(/C=N/NC(=O)c2cc(-c3ccccc3)nc3ccccc23)ccc1O`, the inhibition is reported as 46.8% (active).
With `Cc1sc2ncn(CC(=O)NCCN(C)C)c(=O)c2c1S(=O)(=O)N1CCC(C)CC1` the inhibition was 106% (active).
`CCC(=O)Nc1ccc(S(=O)(=O)Nc2c(NC)c3ccccc3oc2=O)cc1` gave an inhibition of 8.69%.
In the case of `COc1ccccc1CNC(=O)[C@@H]1CCCN1C(=O)[C@@H]1Cc2ccccc2CN1C(=O)OC(C)(C)C`, the inhibition is reported as -9.37%.
In the case of `COc1ccc(CCn2c(=N)c(C(=O)NCC3CCCO3)cc3c(=O)n4cccc(C)c4nc32)cc1OC` (stereo not drawn), the inhibition is reported as 2.54%.
With `Cc1cc(OCc2cc(C(=O)NCc3cc(C(C)C)no3)no2)cc(C)c1Cl` the inhibition was 79.8% (active).
In the case of `Cc1ccc(-c2nc(C)sc2CC(=O)O)cc1`, the inhibition is reported as -13.7%.
With `COC(=O)c1sc(N2CCN(Cc3ccccc3)CC2)nc1N` the inhibition was -8.35%.
`O=C(NCc1cccc(CNC(=O)Nc2cccc(O)c2)c1)Nc1cccc(O)c1` gave an inhibition of 17.1%.
`Cc1ccc(CNCc2ccc3c(c2)OCO3)c(C)c1` gave an inhibition of -7.85%.
Molecule `C[C@H](NC(=O)NCCc1ccccc1)C(=O)O` has an inhibition of 8.98%.
In the case of `COc1ccc(C[C@H](C(=O)O)N2C(=O)c3ccc(C(=O)O)cc3C2=O)cc1`, the inhibition is reported as 2.25%.
For `CC1(c2ccc3ccccc3c2)NC(=O)N(CC(N)=O)C1=O` (stereo not drawn), the inhibition was 17.6%.
`COc1ccc(CCNC(=O)C2CCCN2C(=O)Nc2ccccc2)cc1OC` (stereo not drawn) gave an inhibition of 9.89%.
In the case of `COc1cc(-c2c(-c3ccc4c(c3)OCO4)noc2C)ccc1F`, the inhibition is reported as 48.8% (active).
In the case of `Fc1cccc2ncnc(OCc3ccccc3)c12`, the inhibition is reported as 5.51%.
With `Cc1ccccc1N1CCN(CCCN2C(=O)C3CCCCN3C2=O)CC1` (stereo not drawn) the inhibition was -5.61%.
`CC(C)(C)N(Cc1ccccc1)C(=O)c1ccncc1` showed an inhibition of -5.35%.
In the case of `Cc1cc2[nH]ncc2cc1NC(=S)NC(=O)c1ccccc1`, the inhibition is reported as 34.9% (active).
For `O=C(C1CCN(S(=O)(=O)c2ccc(Br)s2)CC1)N1CCN(c2ccccc2)CC1`, the inhibition was 14.2%.
For `CCOc1ccc(OCCSc2nc3ccccc3n2CC(=O)O)cc1`, the inhibition was 1.74%.
Molecule `COc1cc(-c2cc(C(=O)OCC(=O)Nc3ccc4c(c3)OCO4)c3ccccc3n2)cc(OC)c1OC` has an inhibition of 3.34%.
For `N#Cc1c(-c2ccccc2)nc(SCc2ccc([N+](=O)[O-])cc2)[nH]c1=O`, the inhibition was -3.91%.
With `N/C(=N\OC(=O)COc1ccc([N+](=O)[O-])cc1)c1ccc(Br)cc1` the inhibition was 2.73%.
`COc1ccccc1CC(=O)Nc1ccc([N+](=O)[O-])cc1OC` showed an inhibition of 2.24%.
Molecule `Cc1cccc(N=C2NC(=O)/C(=C/c3cn(C)c4ccccc34)S2)c1` has an inhibition of -7.28%.
With `CCN1CCN(Cc2c(O)ccc3c(=O)c(-c4ccc(OC)c(OC)c4)c(C(F)(F)F)oc23)CC1` the inhibition was 21.4% (active).
For `COCc1c(C(=O)N/N=C(\C)c2ccncc2)nnn1-c1nonc1N`, the inhibition was -3.05%.
In the case of `Cc1ccc(-n2c(C)cc(/C=N/Nc3ccc([N+](=O)[O-])cn3)c2C)c(C)c1`, the inhibition is reported as 50.3%.
Molecule `COc1ccc(Nc2oc(-c3ccccc3Cl)nc2C#N)cc1` has an inhibition of 20.6%.
Molecule `CC(=O)Nc1ccc(NC(=O)CN2C(=O)COc3ccc(S(=O)(=O)N4CCCCC4)cc32)cc1` has an inhibition of -6%.
Work on `COc1cccc(N(CC(=O)Nc2cccc(N(C)S(C)(=O)=O)c2)S(C)(=O)=O)c1` yielded an inhibition of -9.96%.
For `O=C(Nc1ccccc1F)c1ccc(Cn2cc(Br)cn2)cc1`, the inhibition was 71.1% (active).
For `COc1cccc(/C=N/Nc2ncc(C(F)(F)F)cc2Cl)c1O`, the inhibition was -37.7% (active).
With `CC(Sc1nc2cc(Cl)ccc2s1)C(=O)Nc1ccc2c(c1)OCO2` (stereo not drawn) the inhibition was 0% (active).
For `CN(C)c1ccc(C2N(C)C(=O)c3ccccc3N2C)cc1` (stereo not drawn), the inhibition was -12.6%.
`O=c1[nH]c(CSc2ccccc2)nc2c1oc1ccccc12` showed an inhibition of 12.7%.
Molecule `O=C1CSC(=S)N1/N=C/c1ccc(O)c([N+](=O)[O-])c1` has an inhibition of 34.5%.
`O=C(C(=O)N1CCc2ccccc2C1)c1c[nH]c2ccccc12` showed an inhibition of 25.1%.
Work on `COc1ccc(N(CC(=O)Nc2cc(OC)cc(OC)c2)S(=O)(=O)c2c(C)n[nH]c2C)cc1` yielded an inhibition of 5.74%.
For `Cc1ccc2nc(-c3ccccn3)cc(C(=O)Nc3ccc4c(c3)OCO4)c2c1`, the inhibition was -7.35%.
With `CC(=O)Nc1cccc(-c2csc(Nc3cccc(C)n3)n2)c1` the inhibition was 103% (active).
`CC[C@H](C)[C@H](NC(=O)[C@@H](N)CCC(=O)O)C(=O)N[C@@H](CC(C)C)C(=O)N[C@@H](CC(=O)O)C(=O)N[C@H](C(=O)N1CCC[C@H]1C(=O)N[C@@H](CO)C(=O)N[C@H](C(=O)O)[C@@H](C)O)C(C)C` showed an inhibition of -4.46%.
`O=C(c1ccc(-c2ccccc2)cc1)C1CCCN(C(=O)c2cncs2)C1` (stereo not drawn) showed an inhibition of 16.3%.
Molecule `COc1ccc(-c2[nH]nc(-c3ccccc3)c2-c2nc3ccccc3[nH]2)cc1` has an inhibition of -19.5%.
`COc1cccc(NC(=O)c2ccc(Cn3cc([N+](=O)[O-])cn3)o2)c1` showed an inhibition of 12.9%.
`O=C(NCc1ccccc1)c1ccc(S(=O)(=O)Nc2cccc(C(F)(F)F)c2)cc1` showed an inhibition of -3.31%.
Molecule `CCN(c1ccccc1)S(=O)(=O)c1cc2c(cc1C)n(C)c(=O)c(=O)n2C` has an inhibition of 10.4%.
`O=C(CSc1nc2ccccc2o1)N/N=C/c1ccccc1C(=O)O` gave an inhibition of 41.2%.
For `O=C(CSc1ccc(/C=N/NC(=O)c2cccc(F)c2)o1)Nc1ccccc1`, the inhibition was 44.3% (active).
Molecule `CCOC(=O)NNC(=O)c1ccc(Cl)cc1` has an inhibition of 11.6%.
Molecule `CC1(C(=O)NCCc2c[nH]c3ccccc23)C=CC2(CCCCC2)N1C(=O)c1ccccc1` (stereo not drawn) has an inhibition of 14.3%.
With `COc1ccc2c(c1OC)C(=O)N(c1ccc(O)cc1)C2` the inhibition was 29.7%.

Source: PubChem BioAssay AID2315 (National Center for Advancing Translational Sciences (NCATS), 2010)
